# This is one part of a sample in which hits are shown more often than they occur.
# IDE exosite FP: displaces the probe from the exo-site of human IDE; 6.3% of 17,000 active; purified IDE, FL-6b probe fluorescence polarization; stronger effect = lower value; z-score at 20 µM; AID 1259349;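 active = z-score of -3 or lower, meaning strong loss of probe binding signal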;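 also: His-tagged human IDE residues 42-1019 made in E. coli with 30 nM FL-6b probe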
# Target sequence (P14735 42-1019 limits assumed): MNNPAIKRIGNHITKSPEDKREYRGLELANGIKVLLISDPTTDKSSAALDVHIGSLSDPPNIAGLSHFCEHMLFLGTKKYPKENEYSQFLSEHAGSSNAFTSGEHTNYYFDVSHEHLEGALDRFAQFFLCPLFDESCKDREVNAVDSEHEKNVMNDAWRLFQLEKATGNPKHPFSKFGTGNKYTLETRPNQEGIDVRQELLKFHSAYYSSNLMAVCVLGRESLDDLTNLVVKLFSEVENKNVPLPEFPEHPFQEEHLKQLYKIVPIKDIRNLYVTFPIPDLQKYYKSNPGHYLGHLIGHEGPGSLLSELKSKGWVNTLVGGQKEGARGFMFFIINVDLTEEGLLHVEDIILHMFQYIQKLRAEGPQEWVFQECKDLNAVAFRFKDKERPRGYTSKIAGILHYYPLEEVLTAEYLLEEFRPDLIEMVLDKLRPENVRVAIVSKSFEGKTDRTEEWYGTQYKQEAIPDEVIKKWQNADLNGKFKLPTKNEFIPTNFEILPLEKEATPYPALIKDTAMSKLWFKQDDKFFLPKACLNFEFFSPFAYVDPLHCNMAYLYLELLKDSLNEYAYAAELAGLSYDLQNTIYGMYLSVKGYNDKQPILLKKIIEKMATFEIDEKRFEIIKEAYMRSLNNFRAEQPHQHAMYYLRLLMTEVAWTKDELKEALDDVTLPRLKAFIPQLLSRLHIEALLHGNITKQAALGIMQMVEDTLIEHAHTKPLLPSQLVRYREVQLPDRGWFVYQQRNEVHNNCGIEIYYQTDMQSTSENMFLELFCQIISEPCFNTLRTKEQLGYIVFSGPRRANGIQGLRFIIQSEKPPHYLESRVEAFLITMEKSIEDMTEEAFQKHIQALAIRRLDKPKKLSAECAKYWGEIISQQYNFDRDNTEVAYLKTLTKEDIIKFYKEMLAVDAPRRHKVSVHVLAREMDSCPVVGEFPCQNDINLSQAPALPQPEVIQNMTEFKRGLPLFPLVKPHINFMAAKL
# Numbers without * were called inactive.
SMILES,IDE exosite FP
COc1ccccc1-c1ccc([C@H]2[C@@H](C#N)N(C(=O)C3CCOCC3)[C@H]2CO)cc1,-6.87*
O=C(C[C@@H]1CC[C@@H]2NC[C@@H](O)COC[C@H]2O1)Nc1nccs1,-0.531
CCCC#Cc1ccc([C@H]2[C@H](CO)N3C(=O)CN(C(=O)Nc4ccccc4)C[C@@H]23)cc1,2.16
COc1cccc(S(=O)(=O)N2C[C@@H](O)COC[C@@H]3O[C@H](CC(=O)N4CCN(c5ccccc5)CC4)CC[C@H]32)c1,1.15
N#C[C@H]1[C@H](c2ccccc2)[C@H](CO)N1C(=O)c1ccc2c(c1)OCO2,-1.26
CN1C(=O)c2cc(NS(C)(=O)=O)ccc2OC[C@H]2O[C@@H](CC(=O)N3CCOCC3)CC[C@@H]21,-1.27
Cc1ccccc1-c1ccc([C@H]2[C@H]3CN(C(=O)NC4CCCC4)CCCCN3[C@H]2CO)cc1,-5.69*
N#C[C@H]1[C@@H](c2ccc(C#CCC3CCCC3)cc2)[C@@H](CO)N1C(=O)c1ccccn1,3.74
Cc1ccc(-c2ccc([C@@H]3[C@@H](CO)N4C(=O)CN(C(=O)CN5CCOCC5)C[C@H]34)cc2)cc1,-2.26
O=C(CN1CCOCC1)N1CC(=O)N2[C@H](CO)[C@H](c3ccc(/C=C/c4ccccc4)cc3)[C@@H]2C1,-8.67*
CCCC#Cc1ccc([C@H]2[C@@H](CO)N3CCCCN(S(=O)(=O)c4ccccc4F)C[C@H]23)cc1,1.86
COc1cccc(-c2ccc([C@H]3[C@@H](C#N)N(C(=O)c4ccccn4)[C@H]3CO)cc2)c1,-3.77*
COc1ccc(-c2ccc([C@@H]3[C@@H](CO)N(C(=O)C4CCOCC4)[C@H]3C#N)cc2)cc1,-1.03
CCC(=O)N1[C@H](CN(C)C(C)=O)[C@@H](c2ccc(C3=CCCC3)cc2)[C@@H]1CO,2.54
CN(C)C(=O)c1cccc(-c2ccccc2[C@@H]2[C@@H](C#N)N(C(=O)C3CCCCC3)[C@H]2CO)c1,-0.25
CN1CCCCN2[C@H](C1)[C@H](c1ccc(-c3ccc(F)cc3)cc1)[C@@H]2CO,0.111
COc1cccc(C#Cc2ccc([C@H]3[C@@H](CO)N4C(=O)CN(C(=O)c5ccccc5)C[C@H]34)cc2)c1,-3.81*
CO[C@@H]1CN(C)C(=O)c2cc(NC(=O)c3ccc(Oc4ccccc4)cc3)ccc2OC[C@H](C)NC[C@H]1C,-7.56*
O=C(c1ccncc1)N1CC(=O)N2[C@@H](CO)[C@@H](c3ccc(-c4ccccc4F)cc3)[C@@H]2C1,-1.6
CC(=O)N1CCCCN2[C@H](CO)[C@@H](c3ccc(-c4cccc(C)c4)cc3)[C@H]2C1,-5.65*
O=S(=O)(c1ccccc1F)N1CCCCN2[C@H](C1)[C@H](c1ccc(-c3ccccc3)cc1)[C@@H]2CO,0.639
O=C(Nc1ccc(F)cc1)N1CC(=O)N2[C@H](CO)[C@@H](c3ccc(C#Cc4ccc(F)cc4)cc3)[C@@H]2C1,0.945
CCCC#Cc1ccc([C@@H]2[C@H](CO)N3C(=O)CN(C(=O)c4cccnc4)C[C@@H]23)cc1,0.553
O=C(NC1CCCC1)N1CCCCN2[C@@H](CO)[C@H](c3ccc(-c4ccccc4)cc3)[C@@H]2C1,-3.01*
COc1cccc(NC(=O)Nc2ccc3c(c2)C(=O)N(C)C[C@@H](OC)[C@@H](C)CN[C@@H](C)CO3)c1,-0.138
SMILES,IDE exosite FP
COc1ccc(NC(=O)N2CC(=O)N3[C@@H](CO)[C@H](c4ccc(-c5ccc(C)cc5)cc4)[C@@H]3C2)cc1,-0.758
COc1ccccc1-c1ccc([C@@H]2[C@H](CO)N3CCCCN(S(=O)(=O)c4cn(C)cn4)C[C@@H]23)cc1,-12.7*
CCCNC(=O)N1[C@H](CO)[C@H](c2ccccc2)[C@@H]1CNC(=O)C1CC1,4.05
COc1ccc(-c2ccc([C@@H]3[C@@H](CO)N(C(=O)c4cccnc4)[C@H]3C#N)cc2)cc1,4.47
O=C(Nc1cccc(F)c1)N1CCCCN2[C@@H](CO)[C@H](c3ccc(C#CC4CC4)cc3)[C@@H]2C1,2.73
CN1C(=O)c2cc(NC(=O)Cc3cccs3)ccc2OC[C@@H]2O[C@@H](CC(=O)NCCc3ccncc3)CC[C@@H]21,-0.0877
C[C@H](NC(=O)[C@@H]1[C@@H](CO)[C@@H]2Cn3c(cccc3=O)[C@@H]2N1CCC(F)(F)F)c1ccccc1,0.7
O=C(c1ccccc1)N1CC(=O)N2[C@H](C1)[C@@H](c1ccc(/C=C/c3ccccc3)cc1)[C@@H]2CO,-2.63
C[C@H]1CN([C@@H](C)CO)C(=O)c2cc(/C=C/c3ccccc3)cnc2O[C@H]1CN(C)S(=O)(=O)c1ccccc1F,0.0648
CN1c2ccc(-c3ccc(F)cc3)cc2[C@H]2[C@H](CCN2C(=O)Cc2cccnc2)[C@@H]1CO,1.49
CN(C)CC(=O)N[C@H]1CC[C@H](CCNC(=O)C2CCC2)O[C@H]1CO,2.19
COc1ccccc1-c1ccc([C@H]2[C@@H](CO)N3CCCCN(Cc4ccncc4)C[C@H]23)cc1,-8.86*
COCC(=O)N1CCCCN2[C@H](C1)[C@H](c1ccc(-c3ccc(C)cc3)cc1)[C@@H]2CO,1.13
COc1ccccc1C#Cc1ccc([C@H]2[C@@H](CO)N3CCCCN(C(=O)C4CCC4)C[C@@H]23)cc1,-7.57*
N#C[C@H]1N[C@@H](CO)[C@H]1c1ccc(C#Cc2ccccc2F)cc1,-3.96*
Cc1ccc(S(=O)(=O)N2C[C@@H]3N[C@H](C2)C3c2ccc(/C=C/c3ccccc3)cc2)cc1 (stereo partly drawn),4.19
COc1ccc2c3c([nH]c2c1)[C@@H](CO)N(Cc1ccncc1)CC31CCN(CC2CCOCC2)CC1,0.533
COc1cccc(C(=O)Nc2ccc3c(c2)C(=O)N(C)[C@@H]2CC[C@@H](CC(=O)N[C@@H](C)c4ccccc4)O[C@H]2CO3)c1,-0.769
Cc1ccccc1S(=O)(=O)N1CCCCN2[C@H](CO)[C@H](c3ccc(-c4cncnc4)cc3)[C@@H]2C1,4.51
O=S(=O)(c1cccs1)N1CCCCN2[C@H](CO)[C@H](c3ccc(-c4ccccc4)cc3)[C@@H]2C1,3.12
O=C(C[C@H]1C=C[C@H](NC(=O)CCN2CCCCC2)[C@@H](CO)O1)Nc1nccs1,-1.58
CN(C)C(=O)c1cccc(-c2ccc([C@H]3[C@@H](CO)N4C(=O)CN(C(=O)C5CCC5)C[C@@H]34)cc2)c1,1.54
CCC(=O)N1[C@H](CO)[C@H](c2ccc(-c3cccc(F)c3)cc2)[C@@H]1CNC(C)=O,2.54
CC=Cc1ccc2n(c1=O)C[C@H]1[C@H](CO)[C@@H](C(=O)NCc3cccc(OC)c3)N[C@@H]21 (mixture of isomers),0.198
C/C=C/c1ccc([C@@H]2[C@H](CO)N(C(=O)COC)[C@H]2CNC(=O)CC)cc1,4.39
SMILES,IDE exosite FP
C/C=C/c1cnc2c(c1)C(=O)N([C@@H](C)CO)C[C@@H](C)[C@H](CN(C)CC1CCOCC1)O2,0.0919
C[C@@H]1CN([C@@H](C)CO)C(=O)c2cc(/C=C/c3ccccc3)cnc2O[C@H]1CN(C)S(=O)(=O)c1ccccc1F,-3.39*
O=C(C1CCCC1)N1CC(=O)N2[C@H](CO)[C@@H](c3ccc(C#CC4CCCC4)cc3)[C@@H]2C1,0.249
COCC(=O)N1CCCCN2[C@H](CO)[C@H](c3ccc(-c4ccc(C)cc4)cc3)[C@@H]2C1,1.92
O=C(c1ccccc1)N1CC(=O)N2[C@@H](CO)[C@H](c3ccc(/C=C/c4ccccc4)cc3)[C@@H]2C1,-3.39*
CCCC#Cc1ccc([C@H]2[C@@H](CO)N(C(C)=O)[C@H]2CN(C)S(C)(=O)=O)cc1,0.228
COc1cccc(-c2ccc([C@H]3[C@H](CO)N4CCCCN(S(=O)(=O)c5cn(C)cn5)C[C@@H]34)cc2)c1,-0.354
CC(=O)N1[C@@H]2Cn3c(ccc(-c4cccnc4)c3=O)[C@H]1[C@@H](C(=O)NC1Cc3ccccc3C1)[C@@H]2CO,-0.305

# Assay outcomes as filed in PubChem.
